About 83,000 compounds went through this panel and 20% of them were active in at least one assay; those are over-represented in the sample as a whole.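 Testing used 96-well plates and a 48-hour single-concentration exposure. Example: -40 means 40% of the starting cells died.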 Unmarked numbers belong to inactive results. Active and inactive are the calls of the source. Rule for the calls: active = growth percent below 10; inactive = the rest.
Assays:
Experiment in all cases: NCI-60 one-dose screen, 48 h (100 = growth as untreated, 0 = no growth, -100 = all killed)
Conditions in all cases: 10 µM unless noted
SK-MEL-2 melanoma = system: SK-MEL-2 melanoma
EKVX NSCLC = system: EKVX NSCLC
SN12C renal = system: SN12C renal
UO-31 renal = system: UO-31 renal
TK-10 renal = system: TK-10 renal
ACHN renal = system: ACHN renal
CAKI-1 renal = system: CAKI-1 renal
A498 renal = system: A498 renal
CCRF-CEM leukemia = system: CCRF-CEM leukemia
MOLT-4 leukemia = system: MOLT-4 leukemia

## Cc1cc(N2CCN(C)CC2)nc(NCc2cc(Nc3ccnc4cc(Cl)ccc34)ccc2F)n1
SK-MEL-2 melanoma
  growth: -67.8% (active)
EKVX NSCLC
  growth: 27.4%
SN12C renal
  growth: -20.8% (active)
UO-31 renal
  growth: -27.1% (active)
TK-10 renal
  growth: -29.5% (active)
ACHN renal
  growth: -10.6% (active)
CAKI-1 renal
  growth: 12.9%
A498 renal
  growth: -40.7% (active)
CCRF-CEM leukemia
  growth: -4.6% (active)
MOLT-4 leukemia
  growth: 10.2%

## Cc1nn(-c2ccccc2)c(N2CCCCC2)c1/C=N/NC(=O)Cn1c(=O)sc2ccccc21
SK-MEL-2 melanoma
  growth: 88.9%
EKVX NSCLC
  growth: 74.5%
SN12C renal
  growth: 85%
UO-31 renal
  growth: 48.1%
TK-10 renal
  growth: 88.5%
ACHN renal
  growth: 66.8%
CAKI-1 renal
  growth: 34.7%
A498 renal
  growth: 80.7%
CCRF-CEM leukemia
  growth: 84.7%
MOLT-4 leukemia
  growth: 54.7%

## Cc1ccc(C(=O)c2ccc(CC(=O)N/N=C/c3ccc(O)cc3O)n2C)cc1
SK-MEL-2 melanoma
  growth: 59.5%
EKVX NSCLC
  growth: 34.2%
SN12C renal
  growth: 55.7%
UO-31 renal
  growth: 19.8%
TK-10 renal
  growth: 52.9%
ACHN renal
  growth: 16.5%
CAKI-1 renal
  growth: 46.6%
A498 renal
  growth: 87.4%
CCRF-CEM leukemia
  growth: 16.8%
MOLT-4 leukemia
  growth: 12.6%

## COCC[C@H]1CCC/C=C/[C@@H]2C[C@H](O)C[C@H]2[C@H](O)/C=C/C(=O)O1
SK-MEL-2 melanoma
  growth: -3.55% (active)
EKVX NSCLC
  growth: 4.95% (active)
SN12C renal
  growth: 8.16% (active)
UO-31 renal
  growth: 10.9%
TK-10 renal
  growth: -38.5% (active)
ACHN renal
  growth: 4.75% (active)
CAKI-1 renal
  growth: -18.6% (active)
A498 renal
  growth: -31.1% (active)
CCRF-CEM leukemia
  growth: 17.6%
MOLT-4 leukemia
  growth: 7.61% (active)

## NC(=O)c1ccc(NC(=O)c2oc3ccccc3c2-c2cnn(-c3ccccc3)c2)cc1
SK-MEL-2 melanoma
  growth: 61.5% [50 µM]
EKVX NSCLC
  growth: 7.54% [50 µM] (active)
SN12C renal
  growth: 14.7% [50 µM]
UO-31 renal
  growth: -1.76% [50 µM] (active)
TK-10 renal
  growth: 44.5% [50 µM]
ACHN renal
  growth: -11.1% [50 µM] (active)
CAKI-1 renal
  growth: -29.4% [50 µM] (active)
A498 renal
  growth: 16.4% [50 µM]
CCRF-CEM leukemia
  growth: 73.1% [50 µM]
MOLT-4 leukemia
  growth: 61.2% [50 µM]

## COc1ccc(C2=NN(C(C)=O)C(c3ccc(Oc4ccnc5cc(Cl)ccc45)c(OC)c3)C2)cc1 (stereo not given)
SK-MEL-2 melanoma
  growth: 42.4%
EKVX NSCLC
  growth: 62%
SN12C renal
  growth: 68.7%
UO-31 renal
  growth: 70%
TK-10 renal
  growth: 36.6%
ACHN renal
  growth: 22.9%
CAKI-1 renal
  growth: 47.9%
A498 renal
  growth: 66.3%
CCRF-CEM leukemia
  growth: 85.7%
MOLT-4 leukemia
  growth: 78.9%

## COP(=O)(OC)c1nnn(-c2cccc([N+](=O)[O-])c2)c1C
SK-MEL-2 melanoma
  growth: 106%
EKVX NSCLC
  growth: 106%
SN12C renal
  growth: 104%
UO-31 renal
  growth: 84.5%
TK-10 renal
  growth: 99%
ACHN renal
  growth: 106%
CAKI-1 renal
  growth: 97.2%
A498 renal
  growth: 101%
CCRF-CEM leukemia
  growth: 104%
MOLT-4 leukemia
  growth: 101%

## O=C(Cn1nnc2ccccc21)N/N=C/c1ccccc1F
SK-MEL-2 melanoma
  growth: 102%
EKVX NSCLC
  growth: 106%
SN12C renal
  growth: 83.9%
UO-31 renal
  growth: 87%
TK-10 renal
  growth: 107%
ACHN renal
  growth: 106%
CAKI-1 renal
  growth: 97.9%
A498 renal
  growth: 85.5%
CCRF-CEM leukemia
  growth: 103%
MOLT-4 leukemia
  growth: 104%

## COC(=O)C1=C(C)NC(C)=C(C(=O)OCC(C)C)C1c1ccccc1[N+](=O)[O-] (stereo not given)
SK-MEL-2 melanoma
  growth: 64.8%
EKVX NSCLC
  growth: 58.3%
SN12C renal
  growth: 64.3%
UO-31 renal
  growth: 28.3%
TK-10 renal
  growth: 80.7%
ACHN renal
  growth: 26.8%
CAKI-1 renal
  growth: 21.9%
A498 renal
  growth: 50.4%
CCRF-CEM leukemia
  growth: 7.1% (active)
MOLT-4 leukemia
  growth: 43.6%

## CCCn1c(=S)sc2c1nc(C)n1c(Nc3ccccc3)nnc21
SK-MEL-2 melanoma
  growth: -0.18% (active)
EKVX NSCLC
  growth: 36.6%
SN12C renal
  growth: 55.6%
UO-31 renal
  growth: 71.6%
TK-10 renal
  growth: 86.7%
ACHN renal
  growth: 82.8%
CAKI-1 renal
  growth: 93.9%
A498 renal
  growth: 57.2%
CCRF-CEM leukemia
  growth: 66.3%
MOLT-4 leukemia
  growth: 31.1%

## COc1cc(/C=C/c2cc(/C=C/c3ccc(O)c(OC)c3)n(C(=O)Nc3ccc(F)cc3)n2)ccc1O
SK-MEL-2 melanoma
  growth: -27.1% (active)
EKVX NSCLC
  growth: 26.9%
SN12C renal
  growth: 17.9%
UO-31 renal
  growth: 14%
TK-10 renal
  growth: 38.1%
ACHN renal
  growth: 20.2%
CAKI-1 renal
  growth: -7.81% (active)
A498 renal
  growth: 31.5%
CCRF-CEM leukemia
  growth: 6.82% (active)
MOLT-4 leukemia
  growth: -3.56% (active)

## COc1cc2ncnc(Nc3ccc(F)c(Cl)c3)c2cc1OCC(=O)N1CCN(c2ccc(F)cc2)CC1
SK-MEL-2 melanoma
  growth: 97.5%
EKVX NSCLC
  growth: 78.3%
SN12C renal
  growth: 88.2%
UO-31 renal
  growth: 44.5%
TK-10 renal
  growth: 38.2%
ACHN renal
  growth: 45.9%
CAKI-1 renal
  growth: 44.8%
A498 renal
  growth: 72.5%
CCRF-CEM leukemia
  growth: 113%
MOLT-4 leukemia
  growth: 85.8%

## COc1ncc2cc1NS(=O)(=O)c1cccc(c1)C(=O)NCC1=CC=C(S1)c1ncnc3c1SC2=C3C
SK-MEL-2 melanoma
  growth: -33.2% (active)
EKVX NSCLC
  growth: -15.6% (active)
SN12C renal
  growth: 5.73% (active)
UO-31 renal
  growth: -12.9% (active)
TK-10 renal
  growth: -6.51% (active)
ACHN renal
  growth: -13.7% (active)
CAKI-1 renal
  growth: -26.1% (active)
A498 renal
  growth: -67.2% (active)
CCRF-CEM leukemia
  growth: -0.78% (active)
MOLT-4 leukemia
  growth: -20.2% (active)

## COc1ccc(C(O)c2cc3c(N)c(C(=O)Nc4cccc(Cl)c4)sc3nc2C)cc1 (stereo not given)
SK-MEL-2 melanoma
  growth: 53.7%
EKVX NSCLC
  growth: 48.4%
SN12C renal
  growth: 22.2%
UO-31 renal
  growth: 45.4%
TK-10 renal
  growth: 64%
ACHN renal
  growth: 30.3%
CAKI-1 renal
  growth: 24.7%
A498 renal
  growth: 8.34% (active)
CCRF-CEM leukemia
  growth: 8.82% (active)
MOLT-4 leukemia
  growth: 15.4%

## CN1CCN(Cc2ccc(NC(=O)c3cncc(C#Cc4cncc5ncccc45)c3)cc2C(F)(F)F)CC1
SK-MEL-2 melanoma
  growth: -69.1% (active)
EKVX NSCLC
  growth: 39.2%
SN12C renal
  growth: 21.3%
UO-31 renal
  growth: -10.2% (active)
TK-10 renal
  growth: 22%
ACHN renal
  growth: 8.35% (active)
CAKI-1 renal
  growth: -19.7% (active)
A498 renal
  growth: -25.5% (active)
CCRF-CEM leukemia
  growth: 3.31% (active)
MOLT-4 leukemia
  growth: 9.12% (active)

## COc1ccc(C2C3=C(COC3=O)N(CCO)c3cc4c(cc32)OCCO4)cc1OC (stereo not given)
SK-MEL-2 melanoma
  growth: 55.3%
EKVX NSCLC
  growth: 56.5%
SN12C renal
  growth: 42%
UO-31 renal
  growth: 66.2%
TK-10 renal
  growth: 65.1%
ACHN renal
  growth: 42.2%
CAKI-1 renal
  growth: 49.5%
A498 renal
  growth: -5.71% (active)
CCRF-CEM leukemia
  growth: 21.1%
MOLT-4 leukemia
  growth: 55.3%

## CCOC(=O)c1n[nH]n2c1nc(=O)c1cnn(C)c12
SK-MEL-2 melanoma
  growth: 99.6%
EKVX NSCLC
  growth: 102%
SN12C renal
  growth: 105%
UO-31 renal
  growth: 84.4%
TK-10 renal
  growth: 97.6%
ACHN renal
  growth: 105%
CAKI-1 renal
  growth: 103%
A498 renal
  growth: 110%
CCRF-CEM leukemia
  growth: 95.6%
MOLT-4 leukemia
  growth: 99.7%

## COc1cc2cc(Oc3ccc(NC(=O)Nc4ccccc4)cc3)c(C)nc2cc1OCCN1CCCCC1
SK-MEL-2 melanoma
  growth: 100%
EKVX NSCLC
  growth: 99.8%
SN12C renal
  growth: 89.9%
UO-31 renal
  growth: 64.3%
TK-10 renal
  growth: 108%
ACHN renal
  growth: 84.4%
CAKI-1 renal
  growth: 96.1%
A498 renal
  growth: 55.4%
CCRF-CEM leukemia
  growth: -20.9% (active)
MOLT-4 leukemia
  growth: -22.2% (active)

## O=C1Nc2ccc(F)cc2/C1=N/c1nnc(Sc2ccccc2)s1
SK-MEL-2 melanoma
  growth: 102%
EKVX NSCLC
  growth: 101%
SN12C renal
  growth: 95.4%
UO-31 renal
  growth: 80.2%
TK-10 renal
  growth: 111%
ACHN renal
  growth: 82.2%
CAKI-1 renal
  growth: 75.1%
A498 renal
  growth: 79%
CCRF-CEM leukemia
  growth: 47.7%
MOLT-4 leukemia
  growth: 77.2%

## N=c1sc(Cc2cc(Cl)ccc2Cl)cn1CC(=O)c1ccccc1
SK-MEL-2 melanoma
  growth: 61.6%
EKVX NSCLC
  growth: 54.4%
SN12C renal
  growth: 63%
UO-31 renal
  growth: 43.9%
TK-10 renal
  growth: 61.3%
ACHN renal
  growth: 37.3%
CAKI-1 renal
  growth: 21.1%
A498 renal
  growth: 49%
CCRF-CEM leukemia
  growth: 60%
MOLT-4 leukemia
  growth: 49.8%

## CC(C)CSc1oc(-c2ccccc2)nc1S(=O)(=O)c1ccccc1
SK-MEL-2 melanoma
  growth: 95.9%
EKVX NSCLC
  growth: 88.8%
SN12C renal
  growth: 95%
UO-31 renal
  growth: 75.7%
TK-10 renal
  growth: 65.6%
ACHN renal
  growth: 89.9%
CAKI-1 renal
  growth: 76.7%
A498 renal
  growth: 84.9%
CCRF-CEM leukemia
  growth: 86.9%
MOLT-4 leukemia
  growth: 76.1%

## C[C@@H](CO)[C@@H]1CC[C@]2(C(=O)N3CCN(C)CC3)CC[C@]3(C)[C@H](CC[C@@H]4[C@@]5(C)CC[C@H](O)C(C)(C)[C@@H]5CC[C@]43C)[C@@H]12
SK-MEL-2 melanoma
  growth: 90.1%
EKVX NSCLC
  growth: 88.4%
SN12C renal
  growth: 71.9%
UO-31 renal
  growth: 64.7%
TK-10 renal
  growth: 113%
ACHN renal
  growth: 89.6%
CAKI-1 renal
  growth: 78.2%
A498 renal
  growth: 89%
CCRF-CEM leukemia
  growth: -5.45% (active)
MOLT-4 leukemia
  growth: 39.2%
